Source: PubChem BioAssay AID623955 (NMMLSC, 2012)
Potency and affinity values are given separately. Calls of active or inactive are those of the source.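 How the source made its calls: active means fitted EC50, the concentration giving half the signal drop, under 100 µM; inactive means the rest.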

target: ATP-binding cassette sub-family B member 6 (Homo sapiens) (UniProt Q9NP58); experiment: concentration-dependent ABCB6 porphyrin transport blockade – K562-ABCB6 cells, flow cytometry, cherry pick 1, dose response (AID 623955); settings: K562-ABCB6 porphyrin fluorescence, 1 h; series mostly up to 100 µM
Sequence (Q9NP58 whole entry, looked up): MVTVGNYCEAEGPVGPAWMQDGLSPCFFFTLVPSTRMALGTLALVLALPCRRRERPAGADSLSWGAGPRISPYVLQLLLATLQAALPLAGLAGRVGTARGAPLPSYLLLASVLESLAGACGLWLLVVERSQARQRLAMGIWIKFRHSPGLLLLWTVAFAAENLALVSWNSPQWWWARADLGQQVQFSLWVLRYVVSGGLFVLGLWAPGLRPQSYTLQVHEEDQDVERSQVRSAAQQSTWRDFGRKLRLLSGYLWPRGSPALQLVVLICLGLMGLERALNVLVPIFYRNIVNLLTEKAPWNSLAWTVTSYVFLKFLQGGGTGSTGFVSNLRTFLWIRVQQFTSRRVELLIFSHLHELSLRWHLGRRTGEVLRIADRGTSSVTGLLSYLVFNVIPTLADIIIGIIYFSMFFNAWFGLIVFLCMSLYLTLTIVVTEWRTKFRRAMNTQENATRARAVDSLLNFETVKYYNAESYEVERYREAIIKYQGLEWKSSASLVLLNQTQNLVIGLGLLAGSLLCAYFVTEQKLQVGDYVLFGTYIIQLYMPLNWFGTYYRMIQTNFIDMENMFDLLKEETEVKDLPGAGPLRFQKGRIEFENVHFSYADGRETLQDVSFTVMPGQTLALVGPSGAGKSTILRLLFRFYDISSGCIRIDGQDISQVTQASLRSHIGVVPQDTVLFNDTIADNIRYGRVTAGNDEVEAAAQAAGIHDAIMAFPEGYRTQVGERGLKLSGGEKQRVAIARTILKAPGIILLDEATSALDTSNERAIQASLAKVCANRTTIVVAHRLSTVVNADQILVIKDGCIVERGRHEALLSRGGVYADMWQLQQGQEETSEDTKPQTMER

outcome, inactive:
COCCNC(=O)CCc1nnc2ccc(N3CCC(C)CC3)nn12
CCOC(=O)C(C)NC(=O)CCc1nnc2ccc(N3CCCCC3)nn12 (centres undefined)
CC1CCN(c2ccc3nnc(CCC(=O)NCCCOC(C)C)n3n2)CC1
CCOC(=O)CNC(=O)CCc1nnc2ccc(N3CCC(C)CC3)nn12
O=C(CN1CCCCC1)Nc1cccc(Br)c1
CC1CCN(c2ccc3nnc(CCC(=O)N4CCCCC4)n3n2)CC1
CCOC(=O)C(C)NC(=O)CCc1nnc2ccc(N3CCC(C)CC3)nn12 (centres undefined)
CC(C)CCNC(=O)CCc1nnc2ccc(N3CCC(C)CC3)nn12
CCCNC(=O)CCc1nnc2ccc(N3CCC(C)CC3)nn12
CC1CCN(c2ccc3nnc(CCC(=O)NC(C)C)n3n2)CC1
CC1CC(C)CN(C(=O)CCc2nnc3ccc(N4CCCCC4)nn23)C1 (centres undefined)
CCN(CC)CCNC(=O)CCc1nnc2ccc(N3CCC(C)CC3)nn12
CCOC(=O)N1CCN(CC(=O)Nc2ccc(C)cc2)CC1
CCN1CCN(C(=O)CCc2nnc3ccc(N4CCC5(CC4)OCCO5)nn23)CC1
CN1CCN(C(=O)CCc2nnc3ccc(N4CCC5(CC4)OCCO5)nn23)CC1
COC(=O)C(NC(=O)CCc1nnc2ccc(N3CCCCC3)nn12)C(C)C (centres undefined)
CCC(C)NC(=O)CCc1nnc2ccc(N3CCC(C)CC3)nn12 (centres undefined)
CCOCCCNC(=O)CCc1nnc2ccc(N3CCCCC3)nn12
COC(=O)C(NC(=O)CCc1nnc2ccc(N3CCC(C)CC3)nn12)C(C)C (centres undefined)
CC1CCN(C(=O)CCc2nnc3ccc(N4CCC5(CC4)OCCO5)nn23)CC1
O=C(CCc1nnc2ccc(N3CCC4(CC3)OCCO4)nn12)N1CCCCC1
COCCCNC(=O)CCc1nnc2ccc(N3CCC(C)CC3)nn12
CCOC(=O)C1CCN(C(=O)CCc2nnc3ccc(N4CCN(C)CC4)nn23)CC1
CCc1ccc(CNC(=O)C2Cc3cc(S(=O)(=O)N4CCCC4)ccc3N2C(C)=O)cc1 (centres undefined)
